From PubChem BioAssay AID504444 (National Center for Advancing Translational Sciences (NCATS), 2011)
About 7,500 (2.1%) of roughly 360,000 compounds were called active. Not shown: some 20% with an inconclusive outcome. The call rests on the fitted dose curve; in most records, active means well fitted inhibition curve with a large enough effect; inconclusive means small, poorly fitted or top-dose-only effect, or effect the other way; inactive means flat fitted curve, though single readings scatter. Many of the other results were omitted from the sample, so actives are more common in it than they were.

assay: Nrf2 qHTS screen for inhibitors; conditions: A549 ARE-Fluc reporter, luciferase luminescence, 18-24 h; series mostly up to 46 µM; activity change, negative = inhibition: at the top concentration; further: nearly all actives have a fitted effect of over 60% in size
Excerpt: NIH Molecular Libraries Probe Production Network [MLPCN]
NIH Chemical Genomics Center [NCGC]
Assay Provider: Shyam Biswal, Johns Hopkins University
Nrf2 is a transcription factor that maintains cellular redox homoestasis and protects cells from xenobiotics. Nrf2 binds to the antioxidant response element (ARE) to induce gene expression of a broad spectrum of genes that encode for antioxidants. […] Finding a small molecule that act as an inhibitor of Nrf2 function would represent a novel therapeutic target that could lead to improvement in survival of patients undergoing chemo- and/or radio- therapy.
This is the Nrf2 activity measured in the luminescent read.
1. Shibata, T., et al., Genetic Alteration of Keap1 Confers Constitutive Nrf2 Activation and Resistance to Chemotherapy in Gallbladder Cancer. Gastroenterology, 2008.
2. Sjoblom, T., et al., The consensus coding sequences of human breast and colorectal cancers. Science, 2006. 314(5797): p. 268-74.
NCGC Assay Protocol Summary:
A concentration-response assay was performed with A549 ARE_Fluc cells which are suspended in 5% FBS OPTI-MEM. Five uL were dispensed into 1536-well white TC-treated plate using the Kalypsys dispenser to achieve a density of 5000 cells/well in all columns except column 1. The plate is incubated at 37deg C at 5% CO2 for 2 hours before 23 nL of compounds are added with the Kalypsys pin tool equipped with a 1,536-pin array containing 10-nL slotted pins (FP1S10, 0.457-mm diameter, 50.8 mm long; V&P Scientific). The control compounds Budesonide and Staurosporine are both added at a concentration of 2mM and Budesonide is also added as a 1:10 titration, starting at 200uM, to achieve dose-response. After an 18-24 hour incubation at 37deg C at 5% CO2, 5ul of medium is added to column 1. Afterwards 1ul of 5x of CellTiter-Fluor (Promega) is added to every well. The plate is then incubated at 37deg C at 5% CO2 for 30 minutes before they are read on the ViewLux (Perkin Elmer) for a fluorescent read Ex=405(10)/Em=525(10) for a 3 second exposure, 2x binning, and high gain. Then 3 uL of 3x BugLite is dispensed into all wells and the plate is incubated at ambient room temperature for 15 minutes. Afterwards another ViewLux read is performed using the clear filter to get a luminescent read with the settings of 40 second exposure, 2x binning, and high gain. Cytotoxicity is assessed through the first fluorescent read and then biochemical activity against Nrf2 is measured in the luminescent read.
On the % scale 0 is the no-effect control and ±100 the full control effect; potency means the concentration at half of the fitted maximal effect.

SMILES | activity change, negative = inhibition | Potency
COc1ccc2sc(-c3ccc(N(C)C)cc3)c(C#CCO)c2c1 | -17.9% (inactive) | 
O=C(NCc1cccnc1)C(=O)NCC(c1cccnc1)N1CCN(c2ccccc2)CC1 (stereo unspecified) | 2.8% (inactive) | 
COc1cccc(CNC(=O)CN2C(=O)NC(Cc3ccccc3)(c3ccccc3)C2=O)c1 (stereo unspecified) | 0.418% (inactive) | 
CCOc1ccc(CNC(=O)C2CCCN(S(=O)(=O)N(CC)c3ccc(OCC)cc3)C2)cc1 (stereo unspecified) |  | 16.4 µM (active)
O=C(CN1CCN(c2ccc(Cl)cc2)CC1)N1CCCC1 | -9.45% (inactive) | 
CSc1ccc(CN2C(=O)NC3(CCCCCC3)C2=O)cc1 |  | 18.4 µM (active)
Cc1cc(C)cc(NS(=O)(=O)c2cc3c(cc2C)NC(=O)CO3)c1 | 18.1% (inactive) | 
O=C(CC1Sc2ccccc2NC1=O)NNc1ccc(Cl)c(Cl)c1 (stereo unspecified) | -2.12% (inactive) | 
COc1ccccc1-c1cc(C(F)(F)F)nc(S(=O)(=O)CCCC(=O)Nc2ccc(F)cc2F)n1 | 10.4% [at 9.27 µM] (inactive) | 
O=C(c1ccco1)N(Cc1cccs1)c1ccc(O)cc1 | -5.51% (inactive) | 
Cc1nc(SCCOc2ccc(Cl)cc2)[nH]c(=O)c1Cc1ccccc1 | -1.25% (inactive) | 
Cc1cccc(N2CCN(c3ccc(NC(=O)/C=C\C(=O)O)cc3)CC2)c1 | -4.07% (inactive) | 
CC(=O)c1cccc(NC(=O)COc2ccc(S(=O)(=O)N3CCOCC3)cc2)c1 | -4.98% (inactive) | 
Cn1c2ccccc2c2c(C(=O)N3CCN(c4ccc(F)cc4)CC3)cn(C3CCCC3)c(=O)c21 |  | 25.9 µM (active)
O=C1C=C(c2cccc(Cl)c2O)C[C@@H](c2ccc(F)cc2)C1 | 7.99% (inactive) | 
O=C1C(F)N([S+](=O)([O-])c2ccc3c(c2)OCCO3)CCN1[S+](=O)([O-])c1c(F)cccc1F (stereo unspecified) | 1.59% (inactive) | 
CC(C[N+](C)(C)C)OC(N)=O (stereo unspecified) | 0.44% (inactive) | 
Cc1nc2ccc(NC(=O)c3cccc(S(=O)(=O)N4CCOCC4)c3)cc2s1 |  | 18.4 µM (active)
NS(=O)(=O)c1ccc(NC(=O)COC(=O)c2c3c(nc4ccccc24)/C(=C\c2ccc4c(c2)OCO4)CCC3)cc1 | -21.8% (inactive) | 
O=C(CSc1ncnc2scc(-c3ccccc3)c12)NCc1ccc2c(c1)OCO2 | -28.7% (inactive) | 
CC(C)Oc1ccc(CCC(=O)NNC(=S)NCc2ccccc2)cc1 | -0.796% (inactive) | 
COC(=O)c1ccccc1NC(=O)Cn1c(=O)cc(C)c2c(C)nn(-c3cccc(Cl)c3C)c21 | 19.2% (inactive) | 
CCN(CC)S(=O)(=O)c1ccc(NC(=O)c2cccnc2Cl)c(NC(=O)c2cccnc2Cl)c1 |  | 20.6 µM (active)

SMILES | activity change, negative = inhibition | Potency
CCOC(=O)C1=C(CN2CCc3ccccc32)NC(=O)NC1c1ccc(Cl)cc1 (stereo unspecified) |  | 16.4 µM (active)
CC(=O)c1ccc(N2CCN(C(=O)c3ccc(Cl)c(S(=O)(=O)NC4CC4)c3)CC2)c(F)c1 | -4.28% (inactive) | 
CCC(=O)NC(Nc1nc2ccc(C)cc2s1)(C(=O)OC)C(F)(F)F (stereo unspecified) | 4.39% (inactive) | 
COc1cccc(C=CC(=O)C=CC=Cc2ccccc2)c1 | -3.74% (inactive) | 
COc1cc(OC)c(OC)cc1/C=N/Nc1ncnc2c1[nH]c1ccc(C)cc12 | 1.21% (inactive) | 
CCCOC(=O)c1cc2ccccc2oc1=O | -4.8% (inactive) | 
COc1cc(CNCCN(C)C)ccc1OCc1c(F)cccc1Cl | -10.3% (inactive) | 
O=C(O)CN1CCN(C(c2ccccc2)c2ccccc2)CC1 | 8.98% (inactive) | 
Cc1nnc2n1N=C(c1ccccc1)CS2 | -13.9% (inactive) | 
O=C(CN1C(=O)NC2(CCCCCCC2)C1=O)NCc1ccc(F)cc1 | 8.87% (inactive) | 
COC(=O)[C@]1(Cc2ccccc2)N[C@H](CN(C)S(=O)(=O)c2ccc(F)cc2)[C@@H]2C(=O)N(Cc3ccccc3)C(=O)[C@@H]21 | -3.86% (inactive) | 
Cc1ccc(NC(=O)CCCNC(=O)c2ccc(Cl)cc2)cc1S(=O)(=O)N1CCCCC1 |  | 16.4 µM (active)
COc1cc(C(=O)NCC2(c3ccccc3)CCCC2)ccc1OC(C)C | -3.66% (inactive) | 
COc1cc(OC)cc(-c2c(C#Cc3ccsc3)c3cc(-c4ccc(OC)cc4F)ccc3n2C)c1 | -9.99% (inactive) | 
O=C(c1ccncc1)N1CCN(S(=O)(=O)c2cc(C(F)(F)F)cc(C(F)(F)F)c2)CC1 | -0.0458% (inactive) | 
Cc1ccc(S(=O)(=O)n2nc(-c3ccc(Cl)cc3)nc2NCc2ccccc2)cc1 | 11.6% (inactive) | 
Cc1cccc(CSc2nnc(Cn3c(=O)sc4ccccc43)n2C)c1 | -17.1% (inactive) | 
CC(=O)OCC1(O)CC23CCC4c5ccoc5CCC4(C)C2CCC1C3 (stereo unspecified) | -16.8% (inactive) | 
CC[n+]1cc(C)ccc1/C=C/c1ccc(N(C)C)cc1 |  | 4.11 µM (active)
CN(C)S(=O)(=O)c1ccc(Oc2ccc(S(=O)(=O)N(C)C)cc2)cc1 |  | 13 µM (active)
Cc1cc(C(=O)OCC(=O)N2C(C)CCCC2C)c2ccccc2n1 (stereo unspecified) |  | 18.4 µM (active)
O=C(CCC(=O)c1ccccc1)NCc1cccc(C(F)(F)F)c1 | 3.64% (inactive) | 
Oc1ccc(-c2nc3ccccc3nc2-c2ccc(O)cc2O)c(O)c1 | 2.55% (inactive) | 

SMILES | activity change, negative = inhibition | Potency
Cc1nn(Cc2ccc(F)cc2)c(C)c1NC(=O)c1cc(CC(C)C)on1 |  | 20.6 µM (active)
COc1cc(/C=C/CNC[C@H]2O[C@@H](n3cnc(C(N)=O)n3)[C@H](O)[C@@H]2O)ccc1O | -6.54% (inactive) | 
O=C(N/N=C/c1ccccn1)c1cccnc1 | -21% (inactive) | 
CC1CCc2sc(C(=O)NCC(c3ccco3)N3CCCCC3)cc2C1 (stereo unspecified) | -2.39% (inactive) | 
O=C(Cc1ccccc1)Nc1cccc(NC(=O)c2ccccc2)c1 |  | 25.9 µM (active)
CC(=O)c1cccc(NC(=O)c2cc(C)nn2-c2ccccc2)c1 | 10.8% (inactive) | 
Cc1ccc(Cn2c(C)c3cnn(CC(=O)NCCN4CCOCC4)c(=O)c3c2C)cc1 | -21.8% (inactive) | 
COc1ccc(N2CCN(C(=O)C3CCCN(C(=O)c4cc5sccc5n4C)C3)CC2)cc1 (stereo unspecified) | -16.8% (inactive) | 
COc1ccccc1C(=O)OCc1cc(=O)n2nc(-c3cccs3)sc2n1 | 15% (inactive) | 
CCOc1ccccc1N(CC)C(=O)c1cc2ccc3cccnc3c2[nH]1 | -16.9% (inactive) | 
COc1ccc(C(=O)C[n+]2ccc(C)cc2)cc1 | 3.08% (inactive) | 
Cn1c(CNC(=O)c2ccco2)nnc1SCC(=O)N1CCN(c2ccccc2)CC1 | -11.5% (inactive) | 
COc1ccc(Cl)cc1NC(=O)COC(=O)c1ccc(Br)o1 | 16.4% (inactive) | 
CCOC(=O)N1CCN(C(=O)COc2ccc(Cl)cc2C)CC1 | -6.92% (inactive) | 
CC/C(=C(/c1ccccc1)c1ccc(OCC[N+](C)(C)C)cc1)c1ccccc1 | -7.21% (inactive) | 
C=CC[C@@H](CC(=O)N[C@H](CO)Cc1ccccc1)C(=O)N[C@@H](COC(=O)[C@@H](CC=C)Cc1ccc(F)cc1)Cc1c[nH]c2ccccc12 | 5.43% (inactive) | 
CSc1nc(-c2ccccc2)nc(C(Cl)Cl)n1 |  | 23.1 µM (active)
Cc1cc(C(=O)N/N=C/c2cc([N+](=O)[O-])cc(C)c2O)n[nH]1 | -24.2% (inactive) | 
O=C(Cc1ccc(-n2c(=O)[nH]c3ccccc3c2=O)cc1)N1CCN(c2cccc(Cl)c2)CC1 |  | 16.4 µM (active)
O=C(Cn1cnc2c(OCc3ccccc3)ncnc21)NCc1nc2ccccc2[nH]1 | 4.45% (inactive) | 
CCOc1cccc2c1N[C@@H](c1ccc(C(=O)O)cc1)[C@H]1CC=C[C@@H]21 | 4.95% (inactive) | 
CN(C)c1nc(N)nc(CSc2nnnn2-c2cccc3ccccc23)n1 |  | 6.51 µM (active)
O=C(NCC1(N2CCCCC2)CCCCC1)c1cccc(S(=O)(=O)Nc2ccccc2Cl)c1 | -12.6% (inactive) | 

SMILES | activity change, negative = inhibition | Potency
Cc1oc2c(c1C(=O)N1CCOCC1)C(=O)c1ccccc1C2=O |  | 16.4 µM (active)
CCN(CC)CCn1c(N)c(S(=O)(=O)c2ccccc2)c2nc3ccccc3nc21 | -2.15% (inactive) | 
CN(C)c1ccc(NC(=O)CSc2nc(-c3ccco3)cc(C(F)(F)F)n2)cc1 | 4.36% (inactive) | 
Oc1ccccc1-c1nc2ccc(Cl)cn2c1Nc1ccc2c(c1)OCCO2 | 18.1% (inactive) | 
O=C(C1CCCN(S(=O)(=O)c2cccc3nonc23)C1)N1CCN(c2ccccc2F)CC1 (stereo unspecified) | -25% (inactive) | 
Cc1ccc(N2CCN(C3=NC(=O)/C(=C\c4cccs4)S3)CC2)cc1 | -1.2% (inactive) | 
CNC(=O)c1ccsc1NC(=O)c1ccc(S(=O)(=O)N2CCc3ccccc32)cc1 |  | 16.4 µM (active)
O=C(Cc1c(F)cccc1Cl)Nc1ncc([N+](=O)[O-])s1 |  | 16.4 µM (active)
CC(=O)c1c(C)[nH]c(C(=O)OCC(=O)Nc2c(C)n(C)n(-c3ccccc3)c2=O)c1C | -19% (inactive) | 
C=CCNC(=O)c1cc2nc(C3CC3)cc(C(F)F)n2n1 | -19.8% (inactive) | 
COC(=O)c1ccc(N2CCOCC2)c(NC(=O)c2ccc3c(c2)OCCO3)c1 | 3.57% (inactive) | 
CC1CCCCC1NCC(=O)Nc1ccccc1C(=O)Nc1ccccc1 (stereo unspecified) | -0.522% (inactive) | 
O=C1/C(=C\c2ccc(O)cc2)CCC1CNc1ccc(Cl)cc1 (stereo unspecified) | 7.1% (inactive) | 
Cn1c(=O)c(C(=O)O)nn(-c2ccccc2)c1=O | 7.58% [at 9.27 µM] (inactive) | 
Cc1ccccc1NC(=O)CSC(=O)c1ccccc1 | 18.1% (inactive) | 
Cc1ccccc1-n1c(=O)c2ccccc2n(Cc2ccc(F)cc2)c1=O | 5.14% (inactive) | 
COc1ccc(CNC(=O)C(NS(=O)(=O)c2cccc3nsnc23)C(C)C)cc1 (stereo unspecified) | -4.3% (inactive) | 
CC(C)Cn1c(=O)c2ccccc2n2c(-c3cccc(Cl)c3)nnc12 | 0.39% (inactive) | 
CC(C)N(C(=O)COC(=O)c1ccccc1C(=O)N1CCN(c2ccc(F)cc2)CC1)C(C)C | -8.91% (inactive) | 
COc1ccccc1CNC(=O)c1ccc(CS(=O)(=O)c2ccccc2)o1 | 0.412% (inactive) | 
CC(C)C(NS(=O)(=O)c1cccs1)C(=O)Nc1nc(C(C)(C)C)cs1 (stereo unspecified) |  | 18.4 µM (active)
COc1cccc(CNC(=O)c2n[nH]c3ccccc23)c1 | -2.22% (inactive) | 
